# Experimental data taken from PubChem BioAssay (EPA / NIEHS).
# Calls of active or inactive are those of the source. How the source made its calls: active means hit-call score of the fitted dose curve at least 0.9, where 1 is the maximum; inactive means score below 0.9.
# Experiments:
# Details in all cases: mRNA level, 48 h; actives raise or lower the signal
# [1] = read-out: Tumor necrosis factor receptor superfamily member 6 (Homo sapiens) (UniProt P25445); test: LTEA_HepaRG_FAS: Life Technologies and Expression Analysis (LTEA) Assay for Fas cell surface death receptor (FAS) using HepaRG (AID 2283447)
# Summary of the method: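 Differentiated HepaRG cells in serum-free induction medium were exposed 48 h to 8 half-log concentrations up to 100 uM in 0.5% DMSO, in duplicate. FAS mRNA was measured by qRT-PCR normalised to ACTB, GAPDH and POLR2A; bidirectional fit versus DMSO.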
# [2] = read-out: Fatty acid synthase (Homo sapiens) (UniProt P49327); test: LTEA_HepaRG_FASN: Life Technologies and Expression Analysis (LTEA) Assay for Fatty Acid Synthase (FASN) using HepaRG (AID 2283448);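 on AC50: differentiated human HepaRG liver cells in serum-free induction medium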
# Summary of the method: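 In human HepaRG cultures, 48 h chemical exposure (up to 100 uM, 0.5% DMSO) preceded TaqMan qRT-PCR of FASN.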
# [3] = read-out: Cyclin D2 (CCND2), CCND2 (gene 894); test: LTEA_HepaRG_CCND2: Life Technologies and Expression Analysis (LTEA) Assay for Cyclin D2 (CCND2) using HepaRG (AID 2283449);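 further: CCND2 transcript measured by TaqMan qRT-PCR and normalised to three housekeeping genes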
# Summary of the method: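 HepaRG, 48 h dosing, 8-pt half-log curve from 100 uM, 0.5% DMSO; duplicate wells. Readout: CCND2 transcript by microfluidic qRT-PCR, housekeeping-normalised; bidirectional fit vs DMSO baseline.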
# [4] = read-out: Cyclin Dependent Kinase Inhibitor 1A (CDKN1A), CDKN1A (gene 1026); test: LTEA_HepaRG_CDKN1A: Life Technologies and Expression Analysis (LTEA) Assay for Cyclin Dependent Kinase Inhibitor 1A (CDKN1A) using HepaRG (AID 2283450)
# Summary of the method: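 HepaRG, 48 h dosing, 8-pt half-log series from 100 uM top, 0.5% DMSO vehicle, duplicates. Readout: TaqMan qRT-PCR of CDKN1A transcript, housekeeping-normalized (ACTB, GAPDH, POLR2A). Up/down curve fit relative to DMSO.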
# [5] = read-out: Cyclin D1 (CCND1), CCND1 (gene 595); test: LTEA_HepaRG_CCND1: Life Technologies and Expression Analysis (LTEA) Assay for Cyclin D1 (CCND1) using HepaRG (AID 2283451);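 on AC50: differentiated human HepaRG liver cells in serum-free induction medium; TaqMan qRT-PCR transcript level normalised to ACTB GAPDH and POLR2A housekeeping genes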
# Summary of the method: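 qRT-PCR (Fluidigm 96.96 array) read-out of transcript level, housekeeping-normalized (ACTB/GAPDH/POLR2A). HepaRG cells, 48 h chemical exposure, 8-point half-log series from 100 uM, 0.5% DMSO vehicle; gain or loss relative to DMSO baseline.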
# [6] = read-out: catalase (CAT), CAT (gene 847); test: LTEA_HepaRG_CAT: Life Technologies and Expression Analysis (LTEA) Assay for catalase (CAT) using HepaRG (AID 2283452)
# Summary of the method: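 HepaRG cells in serum-free induction medium, 0.5% DMSO vehicle, exposed 48 h in duplicate over 8 half-log concentrations from 100 uM. CAT mRNA measured by qRT-PCR, normalized to ACTB, GAPDH, POLR2A; bidirectional fit versus DMSO.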
# [7] = read-out: flavin-containing dimethylaniline monooxygenases 3 (FMO3), FMO3 (gene 2328); test: LTEA_HepaRG_FMO3: Life Technologies and Expression Analysis (LTEA) Assay for flavin-containing dimethylaniline monooxygenases 3 (FMO3) using HepaRG (AID 2283453);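 on AC50: differentiated human HepaRG liver cells in serum-free induction medium; FMO3 transcript by TaqMan qRT-PCR normalized to ACTB GAPDH and POLR2A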
# Summary of the method: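 Eight-point concentration-response in serum-free HepaRG cultures (top 100 uM, 0.5% DMSO, 48 h). Read-out: FMO3 mRNA level normalized to three endogenous control genes, fitted bidirectionally versus vehicle.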
# [8] = read-out: Cytochrome P450 (CYP1A1), CYP1A1 (gene 1543); test: LTEA_HepaRG_CYP1A1: Life Technologies and Expression Analysis (LTEA) Assay for Cytochrome P450 (CYP1A1) using HepaRG (AID 2283454)
# Summary of the method: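 qRT-PCR read-out: CYP1A1 transcript normalized to three housekeeping genes, fitted bidirectionally against 0.5% DMSO vehicle baseline. Human HepaRG cells, 48 h chemical exposure, 8-point half-log series topping at 100 uM.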
# [9] = read-out: Forkhead box O1 (FOXO1), FOXO1 (gene 2308); test: LTEA_HepaRG_FOXO1: Life Technologies and Expression Analysis (LTEA) Assay for Forkhead box O1 (FOXO1) using HepaRG (AID 2283456)
# Summary of the method: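 HepaRG, 48 h exposure, 8-pt half-log series from 100 uM in 0.5% DMSO, duplicates; Fluidigm qRT-PCR mRNA, housekeeping-normalised; bidirectional fit vs DMSO baseline.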
# [10] = read-out: CFLAR gene, CFLAR (gene 8837); test: LTEA_HepaRG_CFLAR: Life Technologies and Expression Analysis (LTEA) Assay for CFLAR gene using HepaRG (AID 2283455)
# Summary of the method: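 qRT-PCR read-out (Fluidigm/TaqMan) of CFLAR mRNA, normalized to three housekeeping genes, in differentiated human HepaRG cells after 48 h chemical exposure; 8-point half-log series from 100 uM in 0.5% DMSO; bidirectional curve fitting versus DMSO.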
# Sequence of Fatty acid synthase (Homo sapiens) (P49327 whole entry, looked up): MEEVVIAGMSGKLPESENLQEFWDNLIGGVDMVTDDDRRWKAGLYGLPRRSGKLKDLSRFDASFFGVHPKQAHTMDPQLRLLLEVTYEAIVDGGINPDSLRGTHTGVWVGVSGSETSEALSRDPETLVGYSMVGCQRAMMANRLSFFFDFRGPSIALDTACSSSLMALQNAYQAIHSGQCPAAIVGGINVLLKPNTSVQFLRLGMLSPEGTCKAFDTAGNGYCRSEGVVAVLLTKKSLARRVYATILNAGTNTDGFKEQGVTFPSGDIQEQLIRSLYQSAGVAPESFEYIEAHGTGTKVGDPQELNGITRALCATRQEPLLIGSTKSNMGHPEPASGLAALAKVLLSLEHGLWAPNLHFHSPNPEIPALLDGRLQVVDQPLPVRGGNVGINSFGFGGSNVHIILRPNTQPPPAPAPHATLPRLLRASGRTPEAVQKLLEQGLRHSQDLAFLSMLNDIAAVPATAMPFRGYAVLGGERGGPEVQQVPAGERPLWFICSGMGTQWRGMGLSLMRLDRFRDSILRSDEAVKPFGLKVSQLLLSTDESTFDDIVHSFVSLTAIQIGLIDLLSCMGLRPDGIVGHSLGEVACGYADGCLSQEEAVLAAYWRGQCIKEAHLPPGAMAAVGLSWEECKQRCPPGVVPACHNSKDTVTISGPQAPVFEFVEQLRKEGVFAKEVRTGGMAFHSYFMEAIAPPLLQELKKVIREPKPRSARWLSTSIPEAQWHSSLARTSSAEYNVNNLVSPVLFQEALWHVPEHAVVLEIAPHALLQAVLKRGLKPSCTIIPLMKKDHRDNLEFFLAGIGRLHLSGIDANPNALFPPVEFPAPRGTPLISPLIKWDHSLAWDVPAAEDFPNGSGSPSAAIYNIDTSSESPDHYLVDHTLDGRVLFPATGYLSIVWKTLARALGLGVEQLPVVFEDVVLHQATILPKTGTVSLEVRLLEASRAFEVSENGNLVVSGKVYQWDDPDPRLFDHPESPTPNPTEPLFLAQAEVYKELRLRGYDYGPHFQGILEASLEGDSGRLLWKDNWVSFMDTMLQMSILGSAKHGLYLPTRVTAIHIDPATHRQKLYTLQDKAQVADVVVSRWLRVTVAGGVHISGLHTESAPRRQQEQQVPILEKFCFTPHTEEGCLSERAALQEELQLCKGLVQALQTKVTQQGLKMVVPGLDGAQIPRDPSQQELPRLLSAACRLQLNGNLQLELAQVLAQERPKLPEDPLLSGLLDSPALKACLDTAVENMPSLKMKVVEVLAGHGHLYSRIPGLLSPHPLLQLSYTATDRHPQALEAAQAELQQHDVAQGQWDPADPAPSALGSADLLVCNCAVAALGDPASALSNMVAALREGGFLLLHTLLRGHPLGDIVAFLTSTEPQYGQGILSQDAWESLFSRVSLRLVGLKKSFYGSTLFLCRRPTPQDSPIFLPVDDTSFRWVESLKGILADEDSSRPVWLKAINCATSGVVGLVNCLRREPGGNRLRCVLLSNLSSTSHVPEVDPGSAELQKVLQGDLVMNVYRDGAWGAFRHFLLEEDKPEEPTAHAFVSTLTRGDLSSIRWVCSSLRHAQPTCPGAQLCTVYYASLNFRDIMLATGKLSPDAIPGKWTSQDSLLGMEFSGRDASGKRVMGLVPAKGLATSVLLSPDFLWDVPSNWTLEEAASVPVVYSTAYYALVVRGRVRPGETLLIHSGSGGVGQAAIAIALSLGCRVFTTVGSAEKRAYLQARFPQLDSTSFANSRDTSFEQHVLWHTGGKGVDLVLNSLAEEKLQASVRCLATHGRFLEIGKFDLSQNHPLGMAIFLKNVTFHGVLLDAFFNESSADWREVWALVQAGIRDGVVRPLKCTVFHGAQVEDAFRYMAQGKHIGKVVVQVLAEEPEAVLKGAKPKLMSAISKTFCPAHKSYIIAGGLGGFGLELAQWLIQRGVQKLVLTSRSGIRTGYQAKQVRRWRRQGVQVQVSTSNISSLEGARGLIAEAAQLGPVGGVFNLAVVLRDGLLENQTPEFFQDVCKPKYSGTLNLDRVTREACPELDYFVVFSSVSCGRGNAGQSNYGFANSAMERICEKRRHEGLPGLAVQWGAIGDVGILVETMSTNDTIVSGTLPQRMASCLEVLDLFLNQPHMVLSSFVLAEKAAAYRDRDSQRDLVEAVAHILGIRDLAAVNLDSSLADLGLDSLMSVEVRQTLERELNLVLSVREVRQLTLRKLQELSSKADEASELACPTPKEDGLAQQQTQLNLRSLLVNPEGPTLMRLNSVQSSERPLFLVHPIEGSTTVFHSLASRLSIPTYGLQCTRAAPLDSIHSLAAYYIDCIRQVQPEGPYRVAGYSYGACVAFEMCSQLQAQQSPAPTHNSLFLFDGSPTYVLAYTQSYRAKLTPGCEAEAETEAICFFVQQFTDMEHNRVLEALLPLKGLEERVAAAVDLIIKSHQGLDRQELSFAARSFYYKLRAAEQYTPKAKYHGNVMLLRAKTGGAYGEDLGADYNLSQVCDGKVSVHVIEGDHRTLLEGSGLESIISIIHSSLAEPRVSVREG
compound,measurement,setting,value
CC(C)(O)c1coc(S(=O)(=O)NC(=O)Nc2c3c(cc4c2CCC4)CCC3)c1,outcome,[1],inactive
same,outcome,[2],inactive
same,outcome,[3],inactive
same,outcome,[4],inactive
same,outcome,[5],inactive
same,outcome,[6],inactive
same,outcome,[7],inactive
same,AC50,[8],50 µM (active)
same,outcome,[9],inactive
CCCCC(CC)COC(=O)CCCCCCCCC(=O)OCC(CC)CCCC (configuration not stated),outcome,[1],inactive
same,outcome,[2],inactive
same,outcome,[3],inactive
same,outcome,[4],inactive
same,outcome,[5],inactive
same,outcome,[6],inactive
same,outcome,[7],inactive
same,outcome,[8],inactive
same,outcome,[10],inactive
same,outcome,[9],inactive
CCCCC(CC)COC(=O)c1ccc(C(=O)OCC(CC)CCCC)cc1 (configuration not stated),outcome,[1],inactive
same,outcome,[2],inactive
same,outcome,[3],inactive
same,outcome,[4],inactive
same,outcome,[5],inactive
same,outcome,[6],inactive
same,outcome,[7],inactive
same,outcome,[8],inactive
same,outcome,[9],inactive
CCOc1cccc(-n2cc(C(=O)N3CCN(c4cc(C(=O)O)c5ccccc5c4)CC3)nc2-c2ccc(C)cc2)c1,outcome,[1],inactive
same,AC50,[2],80.5 µM (active)
same,outcome,[3],inactive
same,outcome,[4],inactive
same,AC50,[5],82.4 µM (active)
same,AC50,[6],31.6 µM (active)
same,AC50,[7],33.1 µM (active)
same,AC50,[8],12.3 µM (active)
same,AC50,[10],84 µM (active)
same,AC50,[9],80.5 µM (active)
CC[C@H]1CC[C@H](NCc2cc3c(cc2OC)[C@H]2C[C@H]2C(=O)N3C)[C@H](c2ccccc2)N1,outcome,[1],inactive
same,AC50,[2],57.7 µM (active)
same,outcome,[3],inactive
same,outcome,[4],inactive
same,outcome,[5],inactive
same,outcome,[6],inactive
same,outcome,[7],inactive
same,AC50,[8],37.6 µM (active)
same,outcome,[10],inactive
same,outcome,[9],inactive
CCCCCCCCCCCCCCCO,outcome,[1],inactive
same,outcome,[2],inactive
same,outcome,[3],inactive
same,outcome,[4],inactive
same,outcome,[5],inactive
same,outcome,[6],inactive
same,outcome,[7],inactive
same,AC50,[8],30.8 µM (active)
same,outcome,[10],inactive
same,outcome,[9],inactive
C=CCCCCCCCCC(=O)O,outcome,[1],inactive
same,outcome,[2],inactive
same,outcome,[3],inactive
same,outcome,[4],inactive
same,outcome,[5],inactive
same,outcome,[6],inactive
same,outcome,[7],inactive
same,AC50,[8],50 µM (active)
same,outcome,[10],inactive
same,outcome,[9],inactive
Cc1ccc(N)cc1O,outcome,[1],inactive
same,AC50,[2],26.3 µM (active)
same,outcome,[3],inactive
same,outcome,[4],inactive
same,outcome,[5],inactive
same,outcome,[6],inactive
same,outcome,[7],inactive
same,AC50,[8],26.4 µM (active)
same,outcome,[10],inactive
same,outcome,[9],inactive
CNS(=O)(=O)c1cc(C(=O)N2CCC(CCN3C4CCC3CC(n3c(C)nc5ccccc53)C4)(c3cccc(F)c3)CC2)c(Cl)cc1F (configuration not stated),outcome,[1],inactive
same,outcome,[2],inactive
same,outcome,[3],inactive
same,AC50,[4],31 µM (active)
same,outcome,[5],inactive
same,AC50,[6],15.6 µM (active)
same,AC50,[7],24.2 µM (active)
same,outcome,[8],inactive
same,outcome,[9],inactive
NC(=O)NO,outcome,[1],inactive
same,outcome,[2],inactive
same,outcome,[3],inactive
same,outcome,[4],inactive
same,outcome,[5],inactive
same,outcome,[6],inactive
same,outcome,[7],inactive
same,outcome,[10],inactive
same,outcome,[9],inactive
Nc1ccc(Nc2ccccc2)cc1,outcome,[1],inactive
same,outcome,[2],inactive
same,outcome,[3],inactive
same,outcome,[4],inactive
same,outcome,[5],inactive
same,outcome,[6],inactive
same,AC50,[7],50 µM (active)
same,AC50,[8],10.9 µM (active)
same,outcome,[9],inactive
CN(C)c1ccc(Cc2ccc(N(C)C)cc2)cc1,AC50,[1],50 µM (active)
same,outcome,[2],inactive
same,outcome,[3],inactive
same,outcome,[4],inactive
same,outcome,[5],inactive
same,AC50,[7],83.1 µM (active)
same,AC50,[8],13.2 µM (active)
same,outcome,[9],inactive
O=C(O)CCN(C1(C(=O)NO)CCCC1)S(=O)(=O)c1ccc(Oc2ccc(F)cc2)cc1,outcome,[1],inactive
same,outcome,[2],inactive
same,outcome,[3],inactive
same,outcome,[4],inactive
same,outcome,[5],inactive
same,outcome,[7],inactive
same,AC50,[8],67.5 µM (active)
same,outcome,[10],inactive
same,outcome,[9],inactive
Cc1c(-c2cccnc2)c2ccccc2n1CCCCC(=O)O,outcome,[1],inactive
same,outcome,[2],inactive
same,outcome,[3],inactive
same,outcome,[4],inactive
same,outcome,[5],inactive
same,outcome,[6],inactive
same,outcome,[7],inactive
same,AC50,[8],37.2 µM (active)
same,outcome,[9],inactive
CC(C)c1cccc(C(C)C)c1N1C(=O)c2ccc(O)cc2C1=O,outcome,[1],inactive
same,AC50,[2],82.1 µM (active)
same,outcome,[3],inactive
same,outcome,[4],inactive
same,AC50,[5],82.4 µM (active)
same,AC50,[7],84.1 µM (active)
same,AC50,[8],63.1 µM (active)
same,outcome,[10],inactive
same,AC50,[9],83.9 µM (active)
O=C1OC(=O)C2C3C=CC(C3)C12 (configuration not stated),outcome,[1],inactive
same,outcome,[2],inactive
same,outcome,[3],inactive
same,outcome,[4],inactive
same,outcome,[5],inactive
same,outcome,[6],inactive
same,outcome,[7],inactive
same,AC50,[8],84.5 µM (active)
same,outcome,[9],inactive
CCCC(=O)OCC,outcome,[1],inactive
same,outcome,[2],inactive
same,outcome,[3],inactive
same,outcome,[4],inactive
same,outcome,[5],inactive
same,outcome,[7],inactive
same,AC50,[8],50 µM (active)
same,outcome,[10],inactive
same,outcome,[9],inactive
COc1ccc(/C=C/S(=O)(=O)NC(=O)c2ccc(C)cc2Cl)cc1,outcome,[1],inactive
same,outcome,[2],inactive
same,outcome,[3],inactive
same,outcome,[4],inactive
same,outcome,[5],inactive
same,outcome,[7],inactive
same,AC50,[8],50 µM (active)
same,outcome,[9],inactive
CC(C)CCCCCCCOC(=O)CCCCC(=O)OCCCCCCCC(C)C,outcome,[1],inactive
same,outcome,[2],inactive
same,outcome,[3],inactive
same,outcome,[4],inactive
same,outcome,[5],inactive
same,outcome,[7],inactive
same,AC50,[8],50 µM (active)
same,outcome,[10],inactive
same,outcome,[9],inactive
CCCCCCCCO,outcome,[1],inactive
same,outcome,[2],inactive
same,outcome,[3],inactive
same,outcome,[4],inactive
same,outcome,[5],inactive
same,outcome,[7],inactive
same,outcome,[8],inactive
same,outcome,[10],inactive
same,outcome,[9],inactive
CC(=O)OCCC(C)C,outcome,[1],inactive
same,outcome,[2],inactive
same,outcome,[3],inactive
same,outcome,[4],inactive
same,outcome,[5],inactive
same,outcome,[7],inactive
same,AC50,[8],73.2 µM (active)
same,outcome,[9],inactive
